Source: PubChem BioAssay (NCATS)
Records with an inconclusive call do not appear. Entries that show only a call come without a potency. Active and inactive are the calls of the source. Calls follow the shape of the dose curve; as a rule, active = well fitted inhibition curve with a large enough effect; inconclusive = small, poorly fitted or top-dose-only effect; inactive = no such curve, though single readings can be large or run the other way.
Potency is read from the fitted curve at half-maximal effect.

The compounds below were run against Papain (Carica papaya) (UniProt P00784) (assay: Primary qHTS assay for inhibitors of the protease papain (AID 1645873;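 also: papain turnover of Z-FR-AMC read as the AMC fluorescence gain over 10 min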)). Conditions: papain Z-FR-AMC cleavage, AMC fluorescence; series mostly up to 49.8 µM.
Sequence of Papain (Carica papaya) (P00784 whole entry, looked up): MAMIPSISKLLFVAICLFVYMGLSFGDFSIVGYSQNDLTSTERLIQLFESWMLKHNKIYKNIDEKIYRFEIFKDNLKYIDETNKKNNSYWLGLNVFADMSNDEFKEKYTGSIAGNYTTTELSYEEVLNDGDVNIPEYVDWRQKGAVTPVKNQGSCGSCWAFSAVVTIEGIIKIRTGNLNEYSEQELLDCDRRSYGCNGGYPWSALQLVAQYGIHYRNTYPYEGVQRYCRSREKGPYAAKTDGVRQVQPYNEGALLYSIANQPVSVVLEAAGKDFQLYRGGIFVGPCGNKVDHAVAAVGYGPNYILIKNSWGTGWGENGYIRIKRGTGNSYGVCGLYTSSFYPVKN
For `CCSC(=N)N`, the Potency was “inactive”.
`NC(N)=N[C@@H](CCC(=O)O)C(=O)O` was tested, and the Potency was “inactive”.
With `CN(C)CCCc1cc(C(=O)Nc2ccc(-c3ccncc3)cc2)ccc1O` the Potency was “inactive”.
With `Cc1nc2n(c(=O)c1CCN1CCC(c3noc4cc(F)ccc34)CC1)CCCC2O` (centres undefined) the Potency was “inactive”.
With `N[C@H](C(=O)O)c1cc(O)cc(O)c1` the Potency was “inactive”.
`CC(C)[C@@H]1CC[C@@H](C)C[C@@H]1P(=O)(c1ccccc1)c1ccccc1` was tested, and the Potency was “inactive”.
For `N[C@H](C(=O)O)[C@H](O)C(=O)O`, the Potency was “inactive”.
With `NCCS(=O)O` the Potency was “inactive”.
With `COc1cc([C@@H]2c3cc4c(cc3[C@H](O)C3COC(=O)[C@@H]32)OCO4)cc(OC)c1OC` (some centres undefined) the Potency was “inactive”.
`CNC(=O)c1cc2c(cn1)[nH]c1ccccc12` was tested, and the Potency was 25.1 µM (active).
In the case of `Nc1ncnc2c1ncn2C1CCCO1` (centres undefined), the Potency is reported as “inactive”.
With `Nc1ncnc2c1ncn2C1CCCC1` the Potency was “inactive”.
`OC1(c2ccc(Cl)cc2)CCN(Cc2c[nH]c3ccccc23)CC1` was tested, and the Potency was “inactive”.
In the case of `NC1CONC1=O` (centres undefined), the Potency is reported as “inactive”.
With `Nn1nnc2ccccc21` the Potency was “inactive”.
With `N=C(N)SCCN` the Potency was “inactive”.
`Cn1cc(C(=O)OCC2CCN(CCNS(C)(=O)=O)CC2)c2ccccc21` was tested, and the Potency was “inactive”.
In the case of `CC(C)NC[C@H](O)COc1ccc(CC(N)=O)cc1`, the Potency is reported as “inactive”.
For `O=c1cc(-c2ccccc2)[nH]c2nc(Cl)ccc12`, the Potency was “inactive”.
`CN[C@H](CC(=O)O)C(=O)O` was tested, and the Potency was “inactive”.
In the case of `c1ccc(CN2CCC3(CCCc4ccccc43)CC2)cc1`, the Potency is reported as “inactive”.
For `CCCn1c(=O)c(C)cn2nc(N)nc12`, the Potency was 28.2 µM (active).
`COc1cc(C(O)C(=O)O)ccc1O` (centres undefined) was tested, and the Potency was “inactive”.
In the case of `CC1CNCCN1S(=O)(=O)c1cccc2cnccc12` (centres undefined), the Potency is reported as “inactive”.
